18 compounds from PubChem BioAssay (EPA / NIEHS) can be followed below.

Structures are written as SMILES. Some structures have more than one record in an assay (separate samples or runs), and their calls can disagree. Activity calls are given as the source filed them. The calls were made as follows: active = hit-call score of the fitted dose curve at least 0.9, where 1 is the maximum; inactive = score below 0.9.

Read-out in experiment [1]: Interferon-gamma inducible Protein 10 (IP10), CXCL10 (gene 3627)
Description: BSK_hDFCGF_IP10: BioMAP Diversity Plus: hDFCGF Assay for Interferon-gamma inducible Protein 10 (IP10) Biomarker Activity (AID 2283053). To be noted: primary human foreskin fibroblasts; actives raise or lower the signal. The essentials:
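ELISA read-out of IP-10 (CXCL10) from primary human skin fibroblasts, 24 h after compound addition. Gain or loss of signal versus DMSO baseline, bidirectional curve fitting.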

Read-out in experiment [2]: Urokinase-type plasminogen activator receptor (uPAR), PLAUR (gene 5329)
Nature of the experiment: BSK_CASM3C_uPAR: BioMAP Diversity Plus: CASM3C Assay for Urokinase-type plasminogen activator receptor (uPAR) Biomarker Activity (AID 2283054).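 Also: cell-surface uPAR protein level quantified by ELISA.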 To be noted: primary human coronary artery smooth muscle cells; actives raise or lower the signal.

Read-out in experiment [3]: Vascular cell adhesion molecule 1 (VCAM1), VCAM1 (gene 7412)
Description: BSK_CASM3C_VCAM1: BioMAP Diversity Plus: CASM3C Assay for Vascular cell adhesion molecule 1 (VCAM1) Biomarker Activity (AID 2283055).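 Also: VCAM-1 protein level quantified by ELISA on the cells.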 To be noted: primary human coronary artery smooth muscle cells; actives raise or lower the signal.

Read-out in experiment [4]: Interleukin-8 (IL8), CXCL8 (gene 3576)
Description: BSK_hDFCGF_IL8: BioMAP Diversity Plus: hDFCGF Assay for Interleukin-8 (IL8) Biomarker Activity (AID 2283058). To be noted: primary human foreskin fibroblasts; actives raise or lower the signal. The essentials: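 Fibroblast monolayers (human foreskin, hDFCGF) received test chemical for 24 h before ELISA detection of IL-8; either increases or decreases relative to DMSO count as activity.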

Experiment [5] can be described thus: BSK_hDFCGF_Proliferation: Cell Proliferation Assessment in the BioMAP Diversity Plus: hDFCGF Assay (AID 2283059).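 Also: curves fitted for both rise and fall of signal versus DMSO baseline.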 To be noted: primary human foreskin fibroblasts. The essentials:
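Steps: dose primary human dermal fibroblasts (foreskin); […] fix in 10% TCA; stain with 0.1% SRB; read 560 nm; fit gain or loss of signal against DMSO.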

Read-out in experiment [6]: Macrophage colony-stimulating factor (MCSF), CSF1 (gene 1435)
Nature of the experiment: BSK_hDFCGF_MCSF: BioMAP Diversity Plus: hDFCGF Assay for Macrophage colony-stimulating factor (MCSF) Biomarker Activity (AID 2283060). To be noted: primary human foreskin fibroblasts; actives raise or lower the signal. The procedure, abridged:
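fibroblasts (human foreskin, primary), 24 h post-dose; M-CSF by ELISA; bidirectional fit, DMSO = baseline.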

A short description of experiment [7]: BSK_hDFCGF_SRB: Viability Assessment in the BioMAP Diversity Plus: hDFCGF Assay (AID 2283061).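 Also: cells exposed to compound for 24 h before the read.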 To be noted: primary human foreskin fibroblasts. The procedure, abridged: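 SRB-based viability read on primary human skin fibroblasts at 24 h: TCA fixation, 0.1% dye, 560 nm. Gain or loss of signal is fitted against the DMSO negative control.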
Read-out in experiment [8]: TIMP metallopeptidase inhibitor 1 (TIMP1), TIMP1 (gene 7076)
Nature of the experiment: BSK_hDFCGF_TIMP1: BioMAP Diversity Plus: hDFCGF Assay for TIMP metallopeptidase inhibitor 1 (TIMP1) Biomarker Activity (AID 2283062). To be noted: primary human foreskin fibroblasts; actives raise or lower the signal. The essentials: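 Bidirectional curve fitting against DMSO baseline yielded this endpoint, based on ELISA detection of TIMP-1 in primary human foreskin fibroblasts exposed to compound for 24 h.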

Read-out in experiment [9]: Epidermal growth factor receptor (EGFR), EGFR (gene 1956)
Nature of the experiment: BSK_hDFCGF_EGFR: BioMAP Diversity Plus: hDFCGF Assay for Epidermal growth factor receptor (EGFR) Biomarker Activity (AID 2283057). To be noted: primary human foreskin fibroblasts; actives raise or lower the signal. The essentials: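 ELISA readout of EGFR on human dermal fibroblasts (primary foreskin cells), 24 h post-dosing; bidirectional curve fit vs DMSO baseline, gain or loss of signal scored.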

Regarding `O=C(N[C@H]1CN2CCC1CC2)c1ccc2c(c1)OCCO2`, the outcome in [1], in experiment [2], in experiment [3], in [4], in experiment [5] and in experiment [6] was inactive. Besides, the result in experiment [7] and in experiment [8] was inactive.

A word on the AC50: it is the concentration at which the activity in the assay is half-maximal. Turning to `[Cl][Sn]([c]1ccccc1)([c]1ccccc1)[c]1ccccc1`, the AC50 was 0.0861 µM (active) in [1]; 0.351 µM (active) in experiment [2]; 0.396 µM (active) in experiment [3]; 0.123 µM (active) in experiment [4]; 0.0542 µM (active) in experiment [5]; 0.166 µM (active) in experiment [6]. In addition, the concentration at half-maximal activity (AC50) was 0.233 µM (active) in experiment [7] and 0.158 µM (active) in experiment [8].

In the case of `CC(C)(COCC1CO1)COCC1CO1` (stereo unspecified), the outcome in [1], in experiment [2], in experiment [3], in experiment [9], in experiment [4] and in [6] was inactive. In addition, the outcome in [7] and in [8] was inactive. Also, in experiment [5], the AC50 is 20 µM (active).

As to `Cc1cc(C)cc(C)c1`, the result in [1], in experiment [2], in experiment [3], in [4], in experiment [5] and in [6] was inactive. Moreover, the outcome in experiment [7] and in experiment [8] was inactive.

For the compound `CC(C)(C)c1cc([N+](=O)[O-])cc(C(C)(C)C)c1O`, the result in experiment [1], in [3], in experiment [4], in experiment [5], in [6] and in experiment [7] was inactive. Moreover, in experiment [8], the outcome was inactive. Moreover, the concentration at half-maximal activity (AC50) in experiment [2] was 11.8 µM (active).

With `Cc1ccc(OP(=O)(Oc2ccc(C)cc2C)Oc2ccc(C)cc2C)c(C)c1`, the result in experiment [1], in experiment [2], in experiment [3], in experiment [4] and in experiment [8] was inactive. Besides, the results for the AC50 in experiment [5], in experiment [6] and in experiment [7] were 4.72 µM (active), 5.48 µM (active) and 4.22 µM (active), respectively.

Consider `Oc1ccc(Cc2ccc(O)cc2)cc1`, for which the outcome in [1], in [2], in experiment [3], in [4], in experiment [5] and in experiment [6] was inactive. For the same compound, the outcome in [7] and in experiment [8] was inactive.

Consider `N#Cc1cccnc1`, for which the outcome in experiment [1], in [2], in [3], in [4], in [5] and in experiment [6] was inactive. Moreover, the outcome in experiment [7] and in experiment [8] was inactive.

For the compound `OCCCCO`, the outcome in [1], in experiment [2], in experiment [3], in [4], in experiment [5] and in experiment [6] was inactive. Moreover, the outcome in [7] and in experiment [8] was inactive.

Take `CN(C)C(=S)S`: the AC50 was 18 µM (active) in [1]; 30.9 µM (active) in [4]; 14.6 µM (active) in experiment [5]; 14.2 µM (active) in experiment [6]; 27.1 µM (active) in [7]; 13 µM (active) in experiment [8]. The outcome in [2], in experiment [3] and in experiment [9] was inactive.

As for `O=c1oc2ccccc2c(O)c1C(CC(O)c1ccc(-c2ccc(Br)cc2)cc1)c1ccccc1` (stereo unspecified), the half-maximal activity concentration (AC50) in experiment [1] is 5.38 µM (active); in experiment [2] it was 21.8 µM (active); in experiment [3] it was 5.57 µM (active); in [5] it was 5.25 µM (active); in [6], 5.57 µM (active); in [7], 5.28 µM (active). Besides, the outcome in experiment [4] and in [8] was inactive.

Turning to `CCCCCCCCCCCCc1cccc(S(=O)(=O)O)c1`, the AC50 in experiment [1] is 12.7 µM (active); in experiment [5], 8.86 µM (active); in experiment [6], 12.5 µM (active); in experiment [7], 18.1 µM (active); in [8], 30.1 µM (active). Further, the outcome in [2] and in experiment [3] was inactive.

For the compound `CC1(C)[C@H](C(=O)O[C@H](C#N)c2cccc(Oc3ccccc3)c2)[C@@H]1/C=C(\Cl)C(F)(F)F`, the outcome in experiment [1], in experiment [2], in experiment [3], in [4], in [5] and in experiment [6] was inactive. The result in experiment [7] and in [8] was inactive. Moreover, the half-maximal activity concentration (AC50) in experiment [5] was 7.37 µM (active).

With `Nc1ccc(N)cc1`, the result in [1], in experiment [2], in experiment [3], in experiment [4], in experiment [5] and in experiment [6] was inactive. For the same compound, the outcome in experiment [7] and in experiment [8] was inactive.

Regarding `Oc1c(Br)cc(Br)cc1Br`, the outcome in experiment [1], in [2], in [3], in experiment [4], in experiment [6] and in experiment [7] was inactive. In addition, the outcome in [8] was inactive.

As to `CC(C)(C)c1ccccc1O`, the result in [1], in [2], in experiment [3], in experiment [4], in experiment [5] and in experiment [6] was inactive. For the same compound, the result in experiment [7] and in [8] was inactive.

`O=S(=O)(c1ccc(Cl)cc1)c1cc(Cl)c(Cl)cc1Cl`: the result in experiment [1], in experiment [9], in experiment [4], in [6], in [7] and in [8] was inactive. Also, the AC50 is 20 µM (active) in [2], 0.016 µM (active) in experiment [3] and 20 µM (active) in experiment [5].

For the compound `N#CCCC(Br)(C#N)CBr` (stereo unspecified), the AC50 in [1] is 3.73 µM (active); in [2], 15.6 µM (active); in [3] it was 11.9 µM (active); in experiment [4], 12.7 µM (active); in experiment [5] it was 0.4 µM (active); in experiment [6], 5.08 µM (active). The AC50 is 7.68 µM (active) in experiment [7] and 4.28 µM (active) in experiment [8].
